Measured values published in PubChem BioAssay AID602296 (Broad Institute, 2012).
Among all 2,000 compounds or so, about 190 (9.5%) were called active. Another 14% or so got no clear call; they are omitted.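 Rule for the calls: active = fitted activation curve crossing 40% at a concentration no higher than the sample's top valid tested dose; inconclusive = flat fitted curve at 30% to 70% activation, or poor curve fit; inactive = signal decrease, flat curve within 30%, or the rest.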 The list is a sample of the results.

test: HSF-1 reporter activators over prolonged exposure, confirmation, cell-based, mouse, luciferase, cherry-pick, dose (AID 602296); conditions: NIH3T3-HGL HSF-1 response element luciferase, 48 h; series mostly up to 26 µM;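 note: test compounds applied by themselves with no MG132 co-treatment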

outcome, inactive:
COc1cc(-c2nc(-c3ccc4c(c3)-c3ccccc3S4(=O)=O)c(-c3ccccc3)[nH]2)cc(OC)c1O
CCC(=O)Nc1c(S(=O)(=O)c2ccccc2)c2nc3ccccc3nc2n1C(C)c1ccccc1 (stereo not given)
CCOc1cc(/C=C2/C(=O)ON=C2C)ccc1OCc1ccc(F)cc1
O=C(CSc1ncn[nH]1)c1cccc([N+](=O)[O-])c1
COc1cc(-c2nnc3sc(Cc4ccc(Cl)cc4)nn23)cc(OC)c1OC
O=C(CN(C(=O)c1csnn1)c1ccc(F)c(Cl)c1)NCc1ccc(F)cc1
CC(C)(C)Cc1nc2ccccc2n1CCc1ccccc1
COC(=O)c1ccc(CSc2nc3ccccc3c(=O)n2CC(C)C)o1
CC(c1ccc(F)cc1)n1c(Cn2ncc3ccccc3c2=O)n[nH]c1=S (stereo not given)
OC(CNCc1ccco1)Cn1c2ccc(Br)cc2c2cc(Br)ccc21 (stereo not given)
COc1ccccc1N1CCN(C(=O)c2ccc3c(=O)n(Cc4ccco4)c(=S)[nH]c3c2)CC1
CCCCNC(=S)N(Cc1ccco1)Cc1cc2cc3c(cc2[nH]c1=O)OCCO3
O=C1N/C(=C\c2ccc(O)cc2)C(O)=C1C=NCc1ccccc1
Cc1cccc(C(C#N)c2ccc(Cl)nn2)c1 (stereo not given)
COc1ccc2[nH]c(C)c(CCNc3ccc(C(F)(F)F)cc3[N+](=O)[O-])c2c1
O=S(=O)(c1ccccc1)c1ncc(C(F)(F)F)cc1Cl
O=C(CCCn1c(=S)[nH]c2ccc(Br)cc2c1=O)NCC1CCCO1 (stereo not given)
COc1ccc(C(=O)N(C)CC(O)c2ccccc2)cc1OC1CCN(C(C)=O)CC1 (stereo not given)
O=C1c2ccccc2-c2onc3ccc(N4CCCC4)c1c23
COC(=O)Cc1ccc(NC(=O)c2ccc(C)c(C)c2)cc1
CCOC(=O)c1c(S(=O)(=O)NCC2CCN(CCc3cccs3)CC2)c(C)n(C)c1C
Cc1nn(C)c(Oc2ccccc2)c1CCNS(=O)(=O)c1ccc(Cl)cc1
CN1C(=O)C2(c3ccccc31)N(C)CC(c1ccccn1)C21SC(=S)N(Cc2ccco2)C1=O (stereo not given)
COC(=O)C1=C(C)NC(=S)NC1c1ccc(-c2cccc(Cl)c2)o1 (stereo not given)
Cc1ccc(C(c2c(C)nn(-c3ccccc3)c2N)c2c(C)nn(-c3ccccc3)c2N)cc1
COc1cc(CNC2CCCC2)cc(OC)c1
CCn1c(SCC(=O)N2CCOCC2)nc2oc3c(Cl)cc(Cl)cc3c(=O)c2c1=O
CC(=O)c1ccc(NC(=O)CCCN2C(=O)/C(=C/C(C)=C/c3ccccc3)SC2=S)cc1
Cc1noc(C)c1COC(=O)c1ccccc1Oc1ccccc1
CCc1nnc(NC(=O)C(NC(=O)c2ccccc2Cl)C(C)C)s1 (stereo not given)
COC(=O)c1sccc1NC(=O)Nc1cccc(F)c1
Cc1cc(SCC(=O)N/N=C/c2ccc(O)c(O)c2)c(C)cc1Br
Cn1c(SCc2cccc(C(F)(F)F)c2)nnc1-c1ccco1
Clc1ccc(CSc2nnc(-c3sccc3-n3cccc3)o2)cc1
Fc1ccc(Sc2ccccc2CNC2=NCCN2)cc1
O=S(=O)(c1ccc(Cl)c(NC(=S)N/N=C/c2ccc(O)cc2)c1)N1CCOCC1
O=c1c(Cl)cc(Cl)nn1-c1ccccc1
CCc1cc2c(SCC#N)ncnc2s1
CCOC(=O)CC(NC(=O)C1c2ccccc2Oc2ccccc21)c1ccccc1Cl (stereo not given)
COc1cccc(-c2c(C#N)c(N)nc3c2c(C)nn3-c2ccccc2)c1O
O=C(COC(=O)/C=C/c1cccc([N+](=O)[O-])c1)NCc1ccco1
CN(C)c1ccc(C(CNC(=O)c2ccccc2)c2c[nH]c3ccccc23)cc1 (stereo not given)
CCOC(=O)CC1C(=O)NCCN1S(=O)(=O)c1cc(Cl)c(Cl)cc1Cl (stereo not given)
O=C(CCC1CCCC1)N=C1SC2CS(=O)(=O)CC2N1c1ccccc1F (stereo not given)
S=c1nc(SCc2ccccc2)[nH]c2ccccc12
O=C(Nc1ccc(OCC(F)(F)C(F)F)c(C(F)(F)F)c1)c1ccccc1O
CC(C)N(Cc1ccccc1)C(=O)COC(=O)/C=C/c1cnc2ccccc2n1
CCN(CCCNC(=O)CCCN1C(=O)COc2ccc(C)cc21)c1cccc(C)c1
Cc1ccc(C)c(NC(=O)CS(=O)(=O)c2cn(C)c3ccccc23)c1
Cc1ccc(NC2OC(CO)C(O)C2O)cc1[N+](=O)[O-] (stereo not given)
COc1cccc(/C=N/Nc2ccc([N+](=O)[O-])cn2)c1O
CCCC(=O)O/N=C(\c1ccccc1)c1ccncc1
COc1ccc(C)cc1NC(=O)CSc1nnc(COc2ccc(Cl)cc2)n1Cc1ccco1
Cc1nc2ccccc2n1CC(O)COCC1CC=CCC1 (stereo not given)
Cc1cccc(-[n+]2c(C)cc(C)c3c(=O)[nH]c(=O)[nH]c32)c1
O=C1CSC(=S)N1/N=C/c1cccc(C(F)(F)F)c1
CN(C)CCCCNCCCNC(=O)/C=N\O
CN(c1cccc(NC(=O)CN(c2cccc(Cl)c2)S(=O)(=O)c2ccc(Cl)cc2)c1)S(C)(=O)=O
CC1CN(C(=O)CS(=O)(=O)Cc2ccccc2)CC(C)O1 (stereo not given)
Cc1ccc(C(=O)/C=C/c2cc(Br)cc(Br)c2O)o1
Cc1c(-n2cc(C(=O)c3ccccc3O)cc(C#N)c2=O)c(=O)n(-c2ccccc2)n1C
O=C(/C=C/c1ccc(Cl)cc1Cl)N(Cc1ccccc1)C1CCS(=O)(=O)C1 (stereo not given)
OCC1(Cc2cccc(C(F)(F)F)c2)CCN(Cc2cc3ccccc3o2)CC1
Cc1ccc(S(=O)(=O)c2c(N)n(-c3ccccc3)c3nc4ccccc4nc23)cc1
CN(CC(=O)Nc1ccccc1Cl)CC(=O)Nc1c(F)cccc1F
